# An excerpt weighted towards active compounds, which were near 7.4% of everything screened.
# ERK AVP block: vasopressin-driven ERK pathway inhibition; HEK293-V1b, vasopressin-stimulated pERK AlphaScreen; Potency, µM (titrated, usually from 57.5 µM), most hits filed as inhibitors; 72,000 compounds, 0.99% hits; also: nearly all actives have a fitted effect of over 55% in size
#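 Phosphorylated ERK1/2 detected via AlphaScreen bead proximity in lysates of V1b-expressing HEK293 cells given 25 nM vasopressin for 5 min after 30 min compound exposure (37 °C). AC50 from Hill equation; basal DMSO 0%, vasopressin 100%.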
# HEK293 cAMP cs: counter-screen for TSHR agonists: cAMP increase in parental HEK293; parental HEK293 CNG cAMP sensor, membrane potential fluorescence; Potency, µM (highest dose often 57.1 µM), actives largely listed as activators; 73,000 compounds, 2.5% hits; AID 938; also: nearly all actives have a fitted effect of over 55% in size
#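 Counterscreen for endogenous-receptor signalling: CNG-channel HEK 293 cells report cAMP rise by membrane depolarization. After 60 min dye equilibration with 100 uM RO 20-1724, compounds incubated 30 min before bottom-read fluorescence at 590 nm.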
# CRE Fsk mod: alters forskolin-stimulated CRE reporter signaling in CHO cells; CHO CRE-bla reporter (cAMP response element driving beta-lactamase), forskolin EC10, beta-lactamase ratio; Potency, µM (titrated, usually from 38.2 µM), most hits filed as activators; 71,000 compounds, 2.5% hits; active = well fitted activation curve with a large enough effect in the signal ratio, with a control signal flat, not every such curve was filed as active; inconclusive = small, poorly fitted or top-dose-only effect, or effect the other way, or a change in a side signal; the % refers to the signal ratio
#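 CRE-bla CHO reporter cells treated with compound titration plus EC10 NKH 477 (water-soluble forskolin), incubated 3 h at 37 °C; CCF4 loading 2 h at room temperature, 460/530 nm emission ratio read, AC50 values derived for positive or negative modulators.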
# TSHR agonist: agonists of human thyroid stimulating hormone receptor; P16473; HEK293-CNG-TSHR cells (CNG channel as cAMP sensor), membrane potential dye, cAMP; Potency, µM (doses to about 57.1 µM), actives largely listed as activators; 73,000 compounds, 0.48% hits; AID 926; active = well fitted activation curve with a large enough effect in the main read-out, with a control signal flat, not every such curve was filed as active; inconclusive = small, poorly fitted or top-dose-only effect, or a change in a side signal; inactive = no such curve, though single readings can be large or run the other way; reference of the percent scale not stated here;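 also: the control signal comes from parental cells without the receptor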
# Target sequence (P16473 whole entry, looked up): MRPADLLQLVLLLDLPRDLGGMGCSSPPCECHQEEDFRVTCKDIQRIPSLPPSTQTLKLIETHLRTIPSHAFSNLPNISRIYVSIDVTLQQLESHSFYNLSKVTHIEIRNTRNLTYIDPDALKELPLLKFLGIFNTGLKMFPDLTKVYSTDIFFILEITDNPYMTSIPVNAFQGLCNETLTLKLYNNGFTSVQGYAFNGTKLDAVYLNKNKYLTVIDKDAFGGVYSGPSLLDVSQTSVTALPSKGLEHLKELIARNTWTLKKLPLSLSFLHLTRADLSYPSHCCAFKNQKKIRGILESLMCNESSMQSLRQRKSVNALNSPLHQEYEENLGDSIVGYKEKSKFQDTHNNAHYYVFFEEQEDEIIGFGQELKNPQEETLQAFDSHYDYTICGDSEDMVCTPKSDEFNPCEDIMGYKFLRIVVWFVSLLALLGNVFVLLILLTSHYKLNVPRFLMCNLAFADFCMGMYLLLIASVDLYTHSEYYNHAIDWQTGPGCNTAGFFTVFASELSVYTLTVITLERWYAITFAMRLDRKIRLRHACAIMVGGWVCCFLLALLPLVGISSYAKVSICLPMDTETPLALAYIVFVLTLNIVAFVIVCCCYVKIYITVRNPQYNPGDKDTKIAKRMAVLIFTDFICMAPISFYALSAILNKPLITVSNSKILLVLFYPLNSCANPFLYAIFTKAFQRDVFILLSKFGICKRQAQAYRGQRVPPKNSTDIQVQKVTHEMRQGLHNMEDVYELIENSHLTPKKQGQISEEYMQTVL
#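 HEK 293 cells stably expressing TSHR and a cAMP-gated CNG channel; parental CNG-only cells as counterscreen. Cells preloaded 60 min with membrane potential dye plus 100 uM RO 20-1724, then compound 30 min; fluorescence read at 590 nm.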
# Tau filament bind: binds recombinant human tau filaments; AID 596; 71,000 compounds, 2% hits; recombinant tau filaments, thioflavin S fluorescence, 15 h; filaments grown with octadecylsulfate alongside compound; Potency, µM (titrated, usually from 57.1 µM);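 also: actives lower thioflavin S fluorescence by blocking filaments or displacing dye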
#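 Quantitative HTS: thioflavine S signal from ODS-induced tau filaments, excited at 450 nm, emission 510 nm. Conditions: 1 uM tau, 30 uM ODS, 15 h at 37 C, pH 7.4.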
# Numbers stand for hits; . = inactive; ? = inconclusive; / = not tested or not shown; ! = not active in a repeat; [ ] = remark or other dose. Unless noted, calls follow the shape of the dose curve; as a rule, active = well fitted curve in the direction sought with a large enough effect; inconclusive = small, poorly fitted or top-dose-only effect, or another doubt; inactive = no such curve, though single readings can be large; an effect the other way counts as inactive or inconclusive.
SMILES,ERK AVP block,HEK293 cAMP cs,CRE Fsk mod,TSHR agonist,Tau filament bind
NCCc1c[nH]c2ccccc12,.,.,?,.,.
C=CCn1c(O)c(C(CC)=Nc2ccc(N(CC)CC)cc2)c(=O)[nH]c1=O,.,.,?,.,.
CCC(=NCc1cccnc1)c1c(O)n(Cc2ccccc2)c(=O)[nH]c1=O,?,.,1.6µM,.,.
O=c1[nH]c2ccccc2n1CCCN1CCC(n2c(=O)[nH]c3cc(Cl)ccc32)CC1,?,16µM!,.[7.6 µM],?,.[11.4 µM]
CC(=O)N(C1=NCCCS1)c1ccc(F)cc1,.,1.6µM,.,?,.
C=CCN1CC[C@]23c4c5ccc(O)c4O[C@@H]2C(=O)CC[C@@]3(O)[C@H]1C5,.,.,.,.,.
C=CCn1c(O)c(C(C)=Nc2ccc(N(C)C)cc2)c(=O)[nH]c1=O,13µM,.,?,.,.
CC[C@H]1C(=O)OC[C@H]1Cc1cncn1C,.[11.5 µM],.[11.4 µM],.[7.6 µM],.[11.4 µM],.[11.4 µM]
Cc1cccc(-c2nc3ccccc3c(=O)n2-n2cccc2)c1,?,4µM,?,?,.[11.4 µM]
CCNC(C)(C)[C@@H](SS)c1ccc(Br)cc1,.[11.5 µM],.[11.4 µM],.[7.6 µM],.[11.4 µM],.[11.4 µM]
CN1Cc2ccccc2[C@@H]2c3cccc4[nH]cc(c34)C[C@H]21,?,.,?,.,25µM
O=C(CSc1ccccc1)N1CCC2(CC1)OCCO2,?,.,13µM,.,.
N[C@]1(C(=O)O)CC[C@@H](C(=O)O)C1,/,.,.,/,.
Cc1ccc(-c2nc3ccccc3c(=O)n2-n2cccc2)cc1,.,.,.,/,.
CN1[C@@H]2CC[C@H]1CC(O[C@@H](c1ccccc1)c1ccccc1N)C2 (stereo not given in full),.,.,.,.,.
CC(=O)C1=C(O)[C@@H]2[C@@H]3c4c[nH]c5cccc(c45)C[C@@H]3C(C)(C)N2C1=O,.,.,1.3µM,.,?
C[CH2][Hg][S]c1ccccc1C(=O)O,10µM,/,/,/,/
Cc1c(C(=O)N2CCC3(CC2)OCCO3)oc2ccccc12,.,.,.,.,.
C(=C/c1ccccc1)/CN1CCN(CCOC(c2ccccc2)c2ccccc2)CC1,?,.,?,32µM,?
N#CSCSC#N,16µM,.,?,?,.
C[C@H](CN(C)C)C(C#N)(c1ccccc1)c1ccccc1,.[11.5 µM],.[11.4 µM],.[7.6 µM],.[11.4 µM],.[11.4 µM]
CCn1nc(-c2cccs2)nc2c(=O)n(C)c(=O)nc1-2,.,3.2µM,?,?,.
CCC1C(=O)OCC1Cc1cncn1C (stereo not given),.,.,.,.,40µM
CCN[C@]1(c2cccs2)CCCCC1=O,.,.,.,5µM,.
CCC(=NC1CC1)c1c(O)n(C2CCCCC2)c(=O)[nH]c1=O,.,.,10µM,/,.
SMILES,ERK AVP block,HEK293 cAMP cs,CRE Fsk mod,TSHR agonist,Tau filament bind
N[C@H](Cc1c[nH]c2ccccc12)P(=O)(O)O,.[11.5 µM],.[11.4 µM],.[7.6 µM],.[11.4 µM],.[11.4 µM]
S=C=Nc1cccc2ccccc12,.,.,.,.,.
N[C@H](Cc1ccc(N(CCCl)CCCl)cc1)C(=O)O,.,.,.,.,.
CC[C@H](CO)NC(=O)[C@@H]1C=C2c3cccc4[nH]cc(c34)C[C@@H]2N(C)C1,.,?,.,?,.
C[C@]1(O)CC[C@H]2[C@@H]3[C@@H](O)CC4=CC(=O)CC[C@@]4(C)[C@H]3CC[C@]21C,.[11.5 µM],.[11.4 µM],?,.[11.4 µM],.[11.4 µM]
O=c1[nH]c(=O)n(C2CCCCCC2)c(O)c1C=NC1CCN(Cc2ccccc2)CC1,.,.,?,.,.
COc1ccc(C(=O)c2c(C)n(CCN3CCOCC3)c3cc(I)ccc23)cc1,.,6.3µM,?,?,?
C=CCn1c(O)c(C(C)=Nc2ccc(N(CC)CC)cc2)c(=O)[nH]c1=O,.,.,?,/,16µM
C/C=C1\C[C@H](C)[C@](O)(CO)C(=O)OCC2=CCN3CC[C@@H](OC1=O)[C@@H]23,/,.,?,.,.
COC(=O)/C=C\C(=O)N[C@@H]1CC[C@@]2(O)[C@H]3Cc4ccc(O)c5c4[C@@]2(CCN3CC2CC2)[C@@H]1O5,.,.,?,.,32µM
COCCOC(=O)c1ccccc1C(=O)OCCOC,.,.,.,?,.
O=C(O)[C@H]1C2c3ccccc3C(c3ccccc32)[C@@H]1C(=O)NCC1CC1,.[11.5 µM],.[11.4 µM],.[7.6 µM],.[11.4 µM],.[11.4 µM]
CNc1ccc2oc(C[C@H]3O[C@]4(CC[C@H]3C)O[C@H]([C@H](C)C(=O)c3ccc[nH]3)[C@H](C)C[C@H]4C)nc2c1C(=O)O,5µM,.,?,.,40µM
O=P(c1ccccc1)(c1ccccc1)N1CC2(CC2)CC(O)(c2ccccc2)C1 (stereo not given),.,0.79µM,.,?,.
COc1cc2[nH]c(=O)n(-c3ccccc3)c(=O)c2cc1OC,.,.,?,.,.
Cc1cccn2c(=O)c3c(nc12)N1CCC(Cc2ccccc2)CC1C1(C3)C(=O)N(C)C(=O)N(C)C1=O (stereo not given),.,20µM,.,?,.
CC1(C)CCC(C)(C)c2c1ccc(O)c2Cc1c(O)ccc2c1C(C)(C)CCC2(C)C,.[11.5 µM],.[11.4 µM],.[7.6 µM],.[11.4 µM],.[11.4 µM]
c1ccc(C(OCCN2CCNCC2)c2ccccc2)cc1,.,.,.,.,.
Cc1c(C(=O)c2ccc3ccccc3c2)c2cccc3c2n1[C@H](CN1CCOCC1)CO3,.,.,?,.,?
CC(C)c1ccc(C(O)(C(=O)O)c2ccc(C(C)C)cc2)cc1,.[11.5 µM],.[11.4 µM],.[7.6 µM],.[11.4 µM],.[11.4 µM]
N[C@@H](Cc1cc(O)c(O)cc1O)C(=O)O,.,.,.,.,25µM
CC1=NN(c2ccc(S(=O)(=O)O)cc2C)C(=[OH+])[C@H]1N=Nc1cc(S(=O)(=O)O)ccc1C(=O)O.O.[Cr],.[11.5 µM],?,.[7.6 µM],?,.[11.4 µM]
C[C@@H]1CC[C@@H]2N(C1)C[C@H]1[C@@](O)([C@H](O)C[C@]3(O)[C@H]4CC[C@H]5[C@]6(O)O[C@]4(C[C@]13O)[C@@]5(C)CC[C@@H]6O)[C@@]2(C)O,.[11.5 µM],.[11.4 µM],.[7.6 µM],.[11.4 µM],.[11.4 µM]
COc1cc(-c2ccc(=O)[nH]n2)ccc1OC(F)F,?,.,16µM!,.,?
CN(C)CCC(C#N)(c1ccccc1)c1ccccc1,.[11.5 µM],.[11.4 µM],.[7.6 µM],.[11.4 µM],.[11.4 µM]
SMILES,ERK AVP block,HEK293 cAMP cs,CRE Fsk mod,TSHR agonist,Tau filament bind
O=C(O)[C@H]1CCN1,.,.,.,.,.
CC(=O)c1ccc2c(c1)N(CCCN(C)C)c1ccccc1S2,.,?,.,?,3.2µM
CCc1c(C(=O)OC)ncc2[nH]c3cc(OC)c(OC)cc3c12,?,.,2.5µM,/,.
CCCN1CCO[C@@H]2c3cc(O)ccc3OC[C@@H]21,.,.,.,.,40µM
CC(=O)[C@@H]1CC[C@H]2[C@H]3CC[C@H]4C[C@@H](O)CC[C@]4(C)[C@@H]3CC[C@]12C,.,.,.,.,.
C[C@]12CC[C@H](O)C[C@@H]1CC[C@H]1[C@H]2CC[C@]2(C)[C@H](C(=O)CO)CC[C@@H]12,.,.,?,?,.
CCCCc1ccc2[nH]cc(CCN)c2c1,.,.,?,.,16µM

# Screens (PubChem BioAssay)
